# Results taken from PubChem BioAssay.
# A number with no mark means an inactive call. Entries that show only a call come without a potency. For part of these data: Potency and affinity values are given separately. Active and inactive are the calls of the source. Unless noted, no rule for the calls is given here.
# Experiments:
# [1] = antimalarial activity against Dd2 strain (AID 2302;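 active = growth inhibition above 50% at the single 2 µM test dose, taken to imply half-maximal potency below 2 µM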); details: P. falciparum Dd2 in RBCs, LDH growth readout, 72 h; at 2 µM; stronger effect = higher value
# [2] = human hepatoma cell viability loss – ATP luminescence, cytotoxicity control for P. falciparum antimalarial project, primary screen (AID 2303;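 active = inhibition above 50%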); details: HepG2 viability, 24-48 h, at 10 µM, stronger effect = higher value
# [3] = target: L-lactate dehydrogenase (Plasmodium falciparum (isolate CDC / Honduras)) (UniProt Q27743); assay: PfLDH activity inhibition – cell lysate, 3D7 strain, counter-screen for P. falciparum growth inhibition project (AID 2304); details: P. falciparum 3D7 crude extract, LDH APAD/NBT absorbance; at 2 µM; stronger effect = higher value
# [4] = inhibition of 3D7 malaria parasite growth – strain 3D7 (AID 2306); details: P. falciparum 3D7 erythrocytic growth, LDH absorbance, 72 h; at 2 µM; stronger effect = higher value
# [5] = target: Calcium-dependent protein kinase 1 (Plasmodium falciparum (isolate 3D7)) (UniProt P62344); assay: PfCDPK1 kinase inhibitors, biochemical, TCAMS library (AID 1159585; cut-off not given, nearly all actives have IC50 up to about 0.98 µM;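 also: inhibitors leave more ATP so luminescence rises with inhibition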); details: recombinant PfCDPK1, Kinase-Glo ATP depletion luminescence
# [6] = target: Plasmodium falciparum protein kinase 6 (PK6, PF3D7_1337100) (UniProt Q8IDW1); assay: PfPK6 kinase inhibitors, biochemical, TCAMS library (AID 1159586); details: recombinant PfPK6, Kinase-Glo ATP depletion luminescence
# [7] = target: Protein kinase 7 (PK7), Plasmodium falciparum 3D7 (PF3D7_0213400) (UniProt Q7YTF7); assay: inhibition of Plasmodium PK7 catalytic activity – biochemical, TCAMS antimalarial set, Kinase-Glo luminescence (AID 1159587); details: recombinant PfPK7, Kinase-Glo ATP depletion luminescence
# [8] = target: Calcium-dependent protein kinase 4 (Plasmodium falciparum (isolate 3D7)) (UniProt Q8IBS5); assay: PfCDPK4 kinase inhibitors, biochemical, TCAMS library (AID 1159588; cut-off not given, nearly all actives have IC50 up to about 0.91 µM); details: recombinant PfCDPK4, Kinase-Glo ATP depletion luminescence
# Sequence of Calcium-dependent protein kinase 4 (Plasmodium falciparum (isolate 3D7)) (Q8IBS5 whole entry, looked up): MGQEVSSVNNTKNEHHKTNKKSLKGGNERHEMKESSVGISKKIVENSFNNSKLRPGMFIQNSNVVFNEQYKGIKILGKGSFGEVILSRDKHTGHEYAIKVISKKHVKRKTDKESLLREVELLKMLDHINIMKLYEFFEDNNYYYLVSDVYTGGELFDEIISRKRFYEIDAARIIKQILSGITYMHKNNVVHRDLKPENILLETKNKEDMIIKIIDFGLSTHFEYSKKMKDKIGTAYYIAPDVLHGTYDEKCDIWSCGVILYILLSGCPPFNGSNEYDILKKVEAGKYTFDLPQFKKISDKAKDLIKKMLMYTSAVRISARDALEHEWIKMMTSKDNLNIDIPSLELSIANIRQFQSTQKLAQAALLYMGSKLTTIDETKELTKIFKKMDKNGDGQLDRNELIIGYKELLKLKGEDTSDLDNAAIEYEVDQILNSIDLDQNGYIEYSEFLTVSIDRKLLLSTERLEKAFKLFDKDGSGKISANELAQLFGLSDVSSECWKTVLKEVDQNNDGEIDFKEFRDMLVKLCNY
# Sequence of L-lactate dehydrogenase (Plasmodium falciparum (isolate CDC / Honduras)) (Q27743 whole entry, looked up): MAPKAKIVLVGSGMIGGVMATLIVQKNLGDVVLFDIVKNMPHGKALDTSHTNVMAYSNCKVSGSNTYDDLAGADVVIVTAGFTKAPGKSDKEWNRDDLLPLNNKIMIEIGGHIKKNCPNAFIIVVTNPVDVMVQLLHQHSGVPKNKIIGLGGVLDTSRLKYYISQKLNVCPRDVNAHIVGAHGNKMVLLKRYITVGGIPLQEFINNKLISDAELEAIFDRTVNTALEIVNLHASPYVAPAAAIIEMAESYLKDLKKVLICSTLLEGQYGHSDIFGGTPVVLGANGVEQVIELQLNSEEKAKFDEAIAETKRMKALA
# Sequence of Calcium-dependent protein kinase 1 (Plasmodium falciparum (isolate 3D7)) (P62344 whole entry, looked up): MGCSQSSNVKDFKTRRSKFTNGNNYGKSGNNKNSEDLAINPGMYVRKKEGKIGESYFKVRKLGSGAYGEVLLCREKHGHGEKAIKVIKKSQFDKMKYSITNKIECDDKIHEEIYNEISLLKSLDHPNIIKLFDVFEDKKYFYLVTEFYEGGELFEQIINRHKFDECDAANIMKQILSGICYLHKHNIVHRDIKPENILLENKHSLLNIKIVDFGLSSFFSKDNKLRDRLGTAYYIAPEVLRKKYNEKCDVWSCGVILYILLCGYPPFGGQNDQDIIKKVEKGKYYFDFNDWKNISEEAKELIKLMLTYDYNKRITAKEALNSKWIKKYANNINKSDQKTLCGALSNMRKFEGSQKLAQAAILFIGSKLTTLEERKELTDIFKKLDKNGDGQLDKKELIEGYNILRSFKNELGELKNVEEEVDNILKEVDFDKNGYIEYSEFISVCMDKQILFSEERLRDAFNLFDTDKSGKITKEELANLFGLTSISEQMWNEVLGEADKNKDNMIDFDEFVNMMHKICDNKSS
# Sequence of Plasmodium falciparum protein kinase 6 (PK6, PF3D7_1337100) (Q8IDW1 1-305): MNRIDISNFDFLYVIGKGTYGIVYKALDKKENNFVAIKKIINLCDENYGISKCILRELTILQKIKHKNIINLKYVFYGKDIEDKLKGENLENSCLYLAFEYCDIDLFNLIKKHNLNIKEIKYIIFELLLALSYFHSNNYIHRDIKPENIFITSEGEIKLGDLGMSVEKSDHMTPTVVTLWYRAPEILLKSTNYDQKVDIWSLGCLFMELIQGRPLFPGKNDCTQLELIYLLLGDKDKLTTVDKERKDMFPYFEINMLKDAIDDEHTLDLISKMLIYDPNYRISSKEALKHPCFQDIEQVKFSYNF
# Sequence of Protein kinase 7 (PK7), Plasmodium falciparum 3D7 (PF3D7_0213400) (Q7YTF7 1-343): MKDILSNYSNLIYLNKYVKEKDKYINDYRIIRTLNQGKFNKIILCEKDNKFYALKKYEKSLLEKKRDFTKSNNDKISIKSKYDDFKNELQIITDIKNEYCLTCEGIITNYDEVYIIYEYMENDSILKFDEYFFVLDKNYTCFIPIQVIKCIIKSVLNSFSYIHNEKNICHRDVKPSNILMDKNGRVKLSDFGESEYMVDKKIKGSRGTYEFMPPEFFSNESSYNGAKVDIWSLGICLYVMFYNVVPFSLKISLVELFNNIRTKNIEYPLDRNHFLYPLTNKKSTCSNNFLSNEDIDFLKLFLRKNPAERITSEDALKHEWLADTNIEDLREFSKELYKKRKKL
Structure (SMILES),growth inhibition [1],inhibition [2],inhibition [3],growth inhibition [4],outcome [5],outcome [6],outcome [7],outcome [8]
Oc1cc2c(cc1CN1CCN(Cc3ccccc3F)CC1)CCC2,94% (active),2%,-3%,98% (active),inactive,inactive,inactive,inactive
Fc1ccc2nc(-c3ccc(-c4ccc(CNCCc5cccnc5)cc4)s3)[nH]c2c1,99% (active),40%,-7%,100% (active),inactive,inactive,inactive,inactive
CC(C)N1CCC(N(Cc2ccc(-c3ccc(Cl)cc3)cc2)C(=O)Cn2c(CCc3cccc(F)c3F)cc(=O)c3ccccc32)CC1,73% (active),62% (active),4%,96% (active),inactive,inactive,inactive,inactive
c1ccc(COc2ccccc2COc2ccccc2-c2ccc3cccnc3n2)cc1,95% (active),-6%,5%,87% (active),inactive,inactive,inactive,inactive
COc1ccc2nccc(NN=Cc3ccccc3[N+](=O)[O-])c2c1,100% (active),67% (active),-2%,100% (active),inactive,inactive,inactive,inactive
CN1CCC(Oc2ccc(CN3CC[C@H](NC(=O)c4ccc(Cl)c(F)c4)C3)c3ccccc23)C1 (some centres not stated),65% (active),51% (active),3%,101% (active),inactive,inactive,inactive,inactive
CC(C)(C)c1ccc(CNCC(C)(C)c2nc(-c3ccc(Cl)c(O)c3)c(-c3ccnc(N)n3)[nH]2)cc1,54% (active),28%,-7%,100% (active),inactive,inactive,inactive,inactive
COc1cc(NC(=O)c2sc(-c3ccc(Cl)cc3)cc2NC(=O)c2cccc(N(C)C)c2)ccc1OCCN1CCCC1,67% (active),49%,-3%,99% (active),inactive,inactive,inactive,inactive
O=C(NC1CCN(Cc2ccccc2)CC1)c1ccc2c(=O)n(Cc3ccc(Cl)cc3)c(=S)[nH]c2c1,100% (active),16%,5%,101% (active),inactive,inactive,inactive,inactive
O=C(NCCN1Cc2ccccc2C1=O)c1ccc(Oc2ccc(C(=O)NCCN3Cc4ccccc4C3=O)cc2)cc1,95% (active),27%,-1%,99% (active),inactive,inactive,inactive,inactive
COc1cccc2cc(C(=O)N[C@@H](CC(C)C)C(=O)N[C@H](/C=N/NC(=O)c3ccccc3)Cc3cnc[nH]3)oc12,90% (active),3%,-6%,99% (active),inactive,inactive,inactive,inactive
CN1CCCC1CCNC(=O)[C@H](CC1CCCCC1)NC(=O)c1ccc(O)c(-c2ccc(Cl)c(Cl)c2)c1 (some centres not stated),35%,0%,3%,98% (active),inactive,inactive,inactive,inactive
OCC1CCN(Cc2cccc(-c3ccc(-c4nc5ccc(C(F)(F)F)cc5[nH]4)s3)c2)CC1,90% (active),-6%,-9%,99% (active),inactive,inactive,inactive,inactive
CCC[C@@H]([C@@H](CC1CCC(C)CC1)C(=O)N[C@@H](CCCCNC(=O)c1ccccn1)C(=O)Nc1nccs1)N(O)C=O (some centres not stated),79% (active),25%,-1%,101% (active),inactive,inactive,inactive,inactive
COc1ccc(NC(=O)/C=C/c2ccc(-c3ccccc3)cc2)cc1N1CCN(C)CC1,46%,21%,6%,90% (active),inactive,inactive,inactive,inactive
NS(=O)(=O)c1cncc(-c2ccc3nccc(-c4cn[nH]c4)c3n2)c1,100% (active),33%,-2%,99% (active),inactive,inactive,inactive,inactive
O=C(/C=C/c1ccc(Cl)c(Cl)c1)NCCCCCN1CCC(C(=O)Nc2ccc3c(c2)OCO3)CC1,-3%,18%,4%,92% (active),inactive,inactive,inactive,inactive
O=S(=O)(c1ccccc1OC(F)(F)F)C1C[C@H]2CC[C@@H](C1)N2S(=O)(=O)c1cccc(C(F)(F)F)c1 (some centres not stated),99% (active),5%,2%,99% (active),inactive,inactive,inactive,inactive
Oc1cccc(-c2nc(-c3ccccc3)c(-c3ccc(Oc4ccc(-c5[nH]c(-c6cccc(O)c6)nc5-c5ccccc5)cc4)cc3)[nH]2)c1,96% (active),6%,0%,91% (active),inactive,inactive,inactive,inactive
Cn1cncc1-c1ccc2ncnc(Nc3ccc(OCc4ccccc4)cc3)c2c1,99% (active),4%,1%,101% (active),inactive,inactive,inactive,inactive

Structure (SMILES),growth inhibition [1],inhibition [2],inhibition [3],growth inhibition [4],outcome [5],outcome [6],outcome [7],outcome [8]
CSc1ccc(NC(=O)Nc2cc(C)nc3ccccc23)cc1,23%,7%,1%,100% (active),inactive,inactive,inactive,inactive
CCOC(=O)c1cnc2cc(N3CCCC3)c(Cl)cc2c1OCC,97% (active),0%,-2%,97% (active),inactive,inactive,inactive,inactive
OC(CNCc1ccccc1OCc1ccccc1)c1cc(C(F)(F)F)cc(C(F)(F)F)c1 (configuration not stated),99% (active),3%,3%,100% (active),inactive,inactive,inactive,inactive
CC(C)N(Cc1ccc(-c2ccc(C(F)(F)F)cc2)cc1)C(=O)Cn1c(CCc2cccc(F)c2F)cc(=O)c2ccc(CCCN3CCCCC3)cc21,82% (active),99% (active),7%,100% (active),inactive,inactive,inactive,inactive
COc1ccc2ncc(Cl)c(CCN3C[C@H](CNCc4ccc5c(n4)NC(=O)CS5)[C@H](O)C3)c2n1,16%,2%,3%,94% (active),inactive,inactive,inactive,inactive
CNc1nc(NN=Cc2cc3c(cc2[N+](=O)[O-])OCO3)nc(Nc2cccc(C(F)(F)F)c2)n1,60% (active),-1%,2%,101% (active),inactive,inactive,inactive,inactive
COc1ccc(-n2cc(CNCCCn3ccnc3)c(-c3cccc(F)c3)n2)cc1,17%,21%,0%,98% (active),inactive,inactive,inactive,inactive
O=C(/C=C/c1ccc(Cl)c(Cl)c1)NCCCCCN1CCC(NC(=O)Nc2cccc(F)c2)CC1,6%,30%,2%,100% (active),inactive,inactive,inactive,inactive
CC(=O)Oc1c(C2CCN(CCCCNC(=O)c3ccc(NC(=O)c4ccc(Cl)cc4)cc3)CC2)ccc2ccccc12,92% (active),24%,-6%,101% (active),inactive,inactive,inactive,inactive
COc1cncc(/C=C/c2cncc(C(=O)NCCc3ccc(Cl)cc3Cl)c2)c1,49%,-3%,-9%,99% (active),inactive,inactive,inactive,inactive
COc1cccc(O)c1CN1CCC2(CCCN(Cc3ccc(F)cc3)C2)C1 (configuration not stated),72% (active),21%,1%,98% (active),inactive,inactive,inactive,inactive
Cc1cc(N)cc2[nH]c(-c3ccc(N)cc3)nc12,75% (active),-7%,-11%,96% (active),inactive,inactive,inactive,inactive
O=[N+]([O-])c1ccc(C=NNc2nc3ccccc3[nH]2)cc1,98% (active),11%,-6%,101% (active),inactive,inactive,inactive,inactive
COc1ccc(Nc2ncc3c(-c4cccc(NC(=O)c5ccc(N)cc5)c4)c[nH]c3n2)cc1OC,31%,83% (active),-3%,84% (active),inactive,inactive,inactive,inactive
N#Cc1ccc(CN2CCCN(c3ccc(NC(=O)c4ccc(F)cc4)cc3)CC2)cc1,61% (active),12%,-2%,90% (active),inactive,inactive,inactive,inactive
COc1cc(CNCCCCCCNCc2cc(OC)c(OC)c3ccccc23)c2ccccc2c1OC,100% (active),100% (active),-1%,100% (active),inactive,inactive,inactive,inactive
CCN(CC)CCOC(=O)c1ccc(NC(=O)c2cc(-c3ccc(C)cc3)nc3ccccc23)cc1,12%,22%,-4%,97% (active),inactive,inactive,inactive,inactive
Cc1[nH]c2ccccc2c1C1CCN(CCCCNC(=O)c2ccc(-c3ccc(C#N)cc3)cc2)CC1,97% (active),19%,-3%,101% (active),inactive,inactive,inactive,inactive
CCN(CC)CC#Cc1ccc2[nH]c(C)c(Cl)c(=O)c2c1,95% (active),11%,-6%,96% (active),inactive,inactive,inactive,inactive
